Test results taken from PubChem BioAssay (NCI).
The panel holds about 79,000 compounds, 15% with a hit somewhere; the sample as a whole holds those more often. Rule as the data show it: active = growth inhibition above about 70%; inactive = the rest.

Legend:
[1] = NCI Yeast Anticancer Drug Screen. Data for the rad50 strain (AID 155);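 also: 0% = growth of vehicle-only cultures of the same strain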; settings: S. cerevisiae rad50 strain growth inhibition; at 50.0 µM; stronger effect = higher value
In short: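 Compounds were tested on a yeast strain with an engineered DNA damage repair alteration; the reported value is growth inhibition normalised to vehicle treatment.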

[2] = NCI Yeast Anticancer Drug Screen. Data for the mec2-1 strain (AID 157); settings: S. cerevisiae mec2-1 strain, at 50.0 µM, stronger effect = higher value
In short: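 Each compound was tested on mec2-1 yeast, a strain altered in DNA damage repair or cell cycle control. Growth inhibition is reported relative to vehicle.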

[3] = NCI Yeast Anticancer Drug Screen. Data for the sgs1 mgt1 strain (AID 161);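 also: 0% = growth of cultures given vehicle only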; settings: S. cerevisiae sgs1 mgt1 strain, at 50.0 µM, stronger effect = higher value
In short: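 Read-out: growth inhibition vs vehicle controls. Cells: mutant yeast strain deficient in DNA damage repair.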

[4] = NCI Yeast Anticancer Drug Screen. Data for the cln2 rad14 strain (AID 165);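 also: 0% = growth equal to vehicle treated cultures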; settings: S. cerevisiae cln2 rad14 strain, at 50.0 µM, stronger effect = higher value
In short: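 Test compounds were added to cln2 rad14 yeast cultures; inhibition of growth was then determined by comparison with vehicle treatment.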

[5] = NCI Yeast Anticancer Drug Screen. Data for the bub3 strain (AID 167); settings: S. cerevisiae bub3 mutant strain, at 50.0 µM, stronger effect = higher value
In short: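 Growth of a checkpoint-deficient yeast mutant is measured after compound exposure. Values represent inhibition relative to vehicle.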

[6] = NCI Yeast Anticancer Drug Screen. Data for the mlh1 rad18 strain (AID 175); settings: S. cerevisiae mlh1 rad18 strain growth inhibition; at 50.0 µM; stronger effect = higher value
In short: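 Inhibition values reflect reduced growth of mutant yeast versus vehicle-treated controls following compound exposure; the mutations affect DNA damage repair.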

Measured: growth inhibition

NS(=O)(=O)c1ccc(NC(=S)/N=C/c2c(O)c3ccccc3oc2=O)cc1
inactive: [1] 6.2% | [2] -4.45% | [3] 16.3% | [4] -18.9% | [5] -10.4% | [6] 12.6%

N#CC(C(=O)CCC(=O)Nc1ccc(Cl)c(Cl)c1)c1ccc(Cl)cc1 (stereo unspecified)
inactive: [1] -12.9% | [2] -29.9% | [3] 18.1% | [4] 15.4% | [5] 8.4% | [6] -2.2%

COC1CC(C)OC(OC2C(C)/C=C/C(=O)OC(C)C(COC3OC(C)C(O)C(OC)C3OC)C3OC3/C=C/C(=O)C(C)(O)CC2C)C1O (stereo unspecified)
inactive: [1] 1.55% | [2] -5.25% | [3] 3.55% | [4] 1.5% | [5] 5.25% | [6] 5%

CC(C)CCCCC(C)(C)OC(=O)NC(N)=O
inactive: [1] 7.25% | [2] 2% | [3] 12.2% | [4] 17.1% | [5] -17.6% | [6] 9.85%

CCCCCCC#CC(=O)O
inactive: [1] 7.8% | [2] -3.6% | [3] 0.5% | [4] 16.1% | [5] -4.3% | [6] 30.4%

C=CCCC1CC(OCC)OC(CCC=C)O1 (stereo unspecified)
inactive: [1] 16.9% | [2] 1.15% | [3] 1.25% | [4] -24.8% | [5] -6.3% | [6] 13.8%

CCC/C=N/NC(=O)CCCCCCCCCCCCCCCCC
inactive: [1] 7.35% | [2] 7.95% | [3] 16.9% | [4] -8.2% | [5] 7.7% | [6] 14.3%

Cc1cc(=O)oc2c(C(=O)/C=C/N(C)C)c(O)ccc12
inactive: [1] -29.9% | [2] 4.1% | [3] 7.85% | [4] 0.25% | [5] 9.95% | [6] 7.7%

CC(=O)OCC1OC(N2C(=O)C(=O)c3cc(C)ccc32)C(OC(C)=O)C(OC(C)=O)C1OC(C)=O (stereo unspecified)
inactive: [1] 59.8% | [2] 10.2% | [3] 5.85% | [4] 1.7% | [5] 41% | [6] 33.4%

NC(=O)CCCC(=O)c1cccc([N+](=O)[O-])c1
inactive: [1] -14.2% | [2] 2.2% | [3] -16.9% | [4] -42.9% | [5] -1.25% | [6] -25.4%

CCOC(=O)COc1cc2c(cc1C(CC)c1ccccc1)OCO2 (stereo unspecified)
inactive: [1] -7.85% | [2] -1.45% | [3] -3.25% | [4] 5.95% | [5] 9.45% | [6] 2.9%

S=C1NNC2(C(=S)N1)c1ccccc1-c1ccccc12
inactive: [1] 32.4% | [2] -11.2% | [3] 14.6% | [4] 5% | [5] 3.2% | [6] 55.4%

CN(C)c1ncnc2c1ccn2CC(O)CO (stereo unspecified)
inactive: [1] -2.7% | [2] -11.1% | [3] -8.55% | [4] -54.5% | [5] 3.1% | [6] -2.85%

COc1cc(C(=O)N2C[C@H](O)C[C@H]2C(=O)O)cc(OC)c1OC
inactive: [1] -18.4% | [2] -15.9% | [3] -32.8% | [4] -5.75% | [5] -16.4% | [6] -9.85%

C[C@]12CC[C@@H]3c4ccc(OCCCO)c([N+](=O)[O-])c4CC[C@H]3[C@@H]1CCC2=O
inactive: [1] 16.3% | [2] 6.8% | [3] 17.7% | [4] 12.4% | [5] -0.5% | [6] 16%

O=C(c1ccc(Cl)c(Cl)c1)n1c2ccccc2c2ccccc21
inactive: [1] -0.65% | [2] -47.5% | [3] -12.3% | [4] 3.8% | [5] -4.1% | [6] 2.4%

Clc1ccc(OCCBr)cc1
inactive: [1] 39.2% | [2] 27.9% | [3] 29.4% | [4] 19.9% | [5] 3.8% | [6] 25.6%

CC(=O)Nc1ccc(Sc2ccc(NC(C)=O)cc2O)c(O)c1
inactive: [1] 34.1% | [2] 17% | [3] 32% | [4] -31.4% | [5] 14.7% | [6] 41.9%

CC(C)CC(N)C(=O)NC(Cc1cc2ccccc2[nH]1)C(=O)O (stereo unspecified)
inactive: [1] 2.4% | [2] -6.25% | [3] 7.3% | [4] -17.9% | [5] 5.2% | [6] -0.4%

CC(C)c1ccc(/C=N\NC(=O)NNC(=O)c2ccccc2)cc1
inactive: [1] -3.05% | [2] -4.25% | [3] 11.6% | [4] -95.8% | [5] -2.85% | [6] -8.25%

COc1ccc(/C=N/N2CCN(/N=C/c3ccc(OC)c(OC)c3)CC2)cc1OC
inactive: [1] 22.9% | [2] 0.65% | [3] 3.25% | [4] 19.1% | [5] -1.75% | [6] 1.15%

Cc1c(C)c(C)c(CN2CC(=O)c3ccccc3C2=O)c(C)c1C
inactive: [1] 18% | [2] 13.7% | [3] 4% | [4] 14.1% | [5] 10.6% | [6] 15.5%

CN(C)CCC(=O)C(=Cc1ccc(O)cc1)C(=O)CCN(C)C
inactive: [1] -35.2% | [2] -38.1% | [3] -2.4% | [4] -3.5% | [5] 7.1% | [6] -39.5%

O=C1CC(NC(=O)C(F)(F)F)c2c(Br)sc(N3CCNCC3)c21 (stereo unspecified)
inactive: [1] 6.05% | [2] 12.1% | [3] -25.2% | [4] -2.2% | [5] -2.65% | [6] -30.4%

N#C/C(N)=C(\C#N)NC=NCc1ccccc1
inactive: [1] -10.8% | [2] -18.6% | [3] 20.2% | [4] 2.3% | [5] 26.3% | [6] -21.1%

CCCCCCCCCCCCSc1nc2c([nH]1)c(=O)n(C)c(=S)n2C
inactive: [1] -24.1% | [2] 0.75% | [3] -31.9% | [4] 16.4% | [5] -1.05% | [6] -15.2%

Cc1ccc(N2C(=O)/C(=C/c3ccc(N(CCC#N)CCC#N)cc3)CC2(O)c2ccccc2)cc1 (stereo unspecified)
inactive: [1] -12.1% | [2] -12.6% | [3] -38.3% | [4] -23.8% | [5] -13.1% | [6] -5.55%

N#CC(C#N)=Cc1cccc(Oc2ccccc2)c1
inactive: [1] 57.1% | [2] -2.8% | [3] 9.6% | [4] 8.65% | [5] -8.65% | [6] -15.7%

N#Cc1ccccc1OCCCCOc1ccccc1C#N
inactive: [1] 8.7% | [2] 14% | [3] 15.2% | [4] 14.2% | [5] 18.7% | [6] 16.1%

CCCCCCC1CCC(O)CC1 (stereo unspecified)
inactive: [1] 22.6% | [2] 2.95% | [3] -8.05% | [4] -0.15% | [5] 12.3% | [6] 41.1%

Cc1cccc2nnc(CCCc3nnc4cccc(C)n34)n12
inactive: [1] -0.85% | [2] 1.85% | [3] -22.1% | [4] -34.4% | [5] -8.8% | [6] -6.3%

Cc1nc(C(=O)N=C(N)N)c(N)nc1-c1ccccc1
inactive: [1] -22.6% | [2] -4.3% | [3] -7.7% | [4] -28.2% | [5] -4.8% | [6] -4%

CC(=O)OCC1OC(n2c(C)c(N=Nc3ccccc3)c(C)c(C#N)c2=S)C(OC(C)=O)C(OC(C)=O)C1OC(C)=O (stereo unspecified)
inactive: [1] -17.7% | [2] -17.6% | [3] -1.7% | [4] -1% | [5] -10.3% | [6] 14.8%

CCCc1nc2ccccc2c(=O)n1/N=C/c1ccc(Cl)cc1Cl
inactive: [1] -11.7% | [2] 0.4% | [3] 0.05% | [4] 3% | [5] -3.45% | [6] -3.4%

COC(=O)c1ccccc1OC(C)=O
inactive: [1] 9.8% | [2] 11.4% | [3] -0.4% | [4] 13.8% | [5] 1.5% | [6] -10.7%

Cc1ccc(S(=O)(=O)c2cc3ccccc3oc2=O)cc1
inactive: [1] -1.25% | [2] 1% | [3] -8.2% | [4] -40% | [5] -11.2% | [6] -9.65%

CC(C)Oc1ccc(CCOC(=O)Nc2cccc3ccccc23)cc1
inactive: [1] -0.5% | [2] 0.85% | [3] 2% | [4] 6.65% | [5] 3.8% | [6] 9.5%

NC(Cc1ccccc1)C(=O)NCC(=O)Oc1ccc([N+](=O)[O-])cc1 (stereo unspecified)
inactive: [1] 36.5% | [2] 20.4% | [3] 20.1% | [4] 18.1% | [5] 2.35% | [6] 23.1%

Cc1ccc(C2=Nn3c(nc4sc(C)c(C)c4c3=O)SC2)cc1
inactive: [1] -27.9% | [2] -3.25% | [3] -23.1% | [4] 6.15% | [5] -22.1% | [6] -10.6%

CC(=O)c1c(C)cc(C)nc1C
inactive: [1] 14.8% | [2] -12.2% | [3] 17.4% | [4] 10% | [5] 30.6% | [6] 9%

CCN1C(=O)/C(=C\c2ccccc2)N=C1C
inactive: [1] 2.45% | [2] -7.35% | [3] 5.55% | [4] -58% | [5] -12.8% | [6] -42%
